About 83,000 compounds went through this panel and 20% of them were active in at least one assay; those are over-represented in the sample as a whole.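 Note: values are percent growth. 100 is the growth of untreated cells, values between 100 and 0 indicate rising inhibition; between -100 and 0 indicates cell death.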 Active and inactive are the calls of the source. The calls were made as follows: active = growth percent below 10; inactive = the rest.

The subject of the assay is HL-60(TB) leukemia. Kind of assay: NCI-60 one-dose screen, 48 h (100 = growth as untreated, 0 = no growth, -100 = all killed). To be noted: 10 µM unless noted.
Turning to `COc1ccc(-c2nc3sccn3c2/C=C/C(=O)c2cc(F)cc(F)c2)cc1`, the growth is 60.4% (inactive).
As to `c1ccc(-c2cn3nc(-c4c[nH]c5ccccc45)sc3n2)cc1`, the growth was 95.1% (inactive).
In the case of `c1ccc2cc(Cn3c(-c4ccc5ccccc5c4)[n+](Cc4ccc5ccccc5c4)c4ccccc43)ccc2c1`, the growth was -45.9% (active).
Turning to `c1ccc(Cn2cc3c(c2-c2ccccc2)CCc2cnoc2-3)cc1`, the growth is 35.6% (inactive).
As to `Fc1ccc(-c2nnc(N3CCOCC3)c3ccccc23)cc1`, the growth is 264% (inactive).
`COc1ccc(-c2nc(SCCC(C)C)nc(N/N=C(/C)c3ccc(N)cc3)c2C#N)cc1`: the growth was 83.8% (inactive).
In the case of `COc1cc(-c2nc(C(=O)NCC(=O)O)nn2-c2ccc(Cl)cc2)cc(OC)c1OC`, the growth was 101% (inactive).
On to `COc1cc(/C=C/C(=O)c2ccc(Nc3nc(Nc4ccc(F)cc4)nc(Nc4ccc(Cl)cc4)n3)cc2)cc(OC)c1OC`, for which the growth is -32.1% (active).
Consider `[Cl-].[Rh+3].c1ccc(-c2ccnc3c2ccc2c(-c4ccccc4)ccnc23)cc1.c1ccc(-c2ccnc3c2ccc2c(-c4ccccc4)ccnc23)cc1.c1ccc(-c2ccnc3c2ccc2c(-c4ccccc4)ccnc23)cc1`, for which the growth is 99.9% (inactive).
Take `Cc1cc(C)c(C(=O)OC(C)CNC2CCCCC2)c(C)c1` (stereo unspecified): the growth is 87.5% (inactive).
As for `Cc1cc(Nc2ccc(Cl)cc2)nc(NCCCNc2ccnc3cc(Cl)ccc23)n1`, the growth is -76.8% (active).

The values above are taken from PubChem BioAssay (NCI).
